Reporter increase data for 65 molecules are collected here from PubChem BioAssay AID1321 (The Scripps Research Institute Molecular Screening Center, 2008).

Out of some 220,000 compounds screened, about 2,600 (1.2%) were called active. The sample as a whole holds a higher share of actives than the screen did. A number with no mark means an inactive call.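 The calls were made as follows: active = activation above the mean of all tested compounds plus 3 SD, set per screening run (cut at about 8.8% in these data); inactive = the rest.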

In this assay the target is Wee1-like protein kinase (Homo sapiens) (UniProt P30291). Kind of assay: Wee1 degradation inhibitors, primary screen, cell-based, HeLa, Wee1K328M-luciferase, luminescence (AID 1321).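 Also: cells exposed to compound for 20 h before luminescence read; 0% = DMSO alone and 100% = MG132 at 30 µM.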 The note with it: HeLa Luc-Wee1K328M stability, at 5 µM, hits give high values, 100% = proteasome inhibitor MG132 effect.
For `Brc1ccc(-c2n(-c3ccccn3)c3ccccc3[n+]2-c2ccccn2)cc1`, the reporter increase was 3.34%.

Take `CN1CCc2nc(SC(C(=O)O)c3ccccc3)c(C#N)c(-c3cccs3)c2C1` (stereo not given): the reporter increase is -1.79%.

Consider `O=C(N/N=C/c1ccc([N+](=O)[O-])cc1)C(=O)N1CCCC1`, for which the reporter increase is 9.76% (active).

`CC(C)CCNC(=O)C1CCC(CNc2c(N3CCC(C)CC3)c(=O)c2=O)CC1` (stereo not given): the reporter increase is -0.83%.

As to `Oc1ccc2ccccc2c1C=Nc1ccccc1`, the reporter increase is -2.84%.

As to `O=C1C2C3C=CC(C3)C2C(=O)N1c1ccc(S(=O)(=O)Nc2nccs2)cc1` (stereo not given), the reporter increase was -1.57%.

On to `c1cnc(Nc2nc(-c3ccc4ccccc4c3)cs2)nc1`, for which the reporter increase is -0.11%.

With `CCn1c(SCC(=O)c2ccc3ccccc3c2)nnc1-c1cccs1`, the reporter increase was 4.66%.

Consider `CSc1nc2ccc(NC(=O)c3c(F)cccc3F)cc2s1`, for which the reporter increase is 4.29%.

On to `CCOc1ccc(CN(Cc2ccco2)S(=O)(=O)c2ccc(-n3cnnn3)c(OC)c2)cc1`, for which the reporter increase was 1.7%.

Consider `COc1ccccc1NC(=O)c1ccc(C)s1`, for which the reporter increase was -0.54%.

On to `c1ccc(CN=C2Nc3ccccc3CS2)nc1`, for which the reporter increase is 10.7% (active).

Take `O=C(NCc1ccccn1)Nc1ccc(F)cc1`: the reporter increase is 3.54%.

`CCOC(=O)C1=C(c2ccccc2)NC(=S)NC1c1ccc(Cl)cc1` (stereo not given): the reporter increase was 3.7%.

Turning to `COc1cc2[nH]c(=S)n(Cc3ccc(C)o3)c(=O)c2cc1OC`, the reporter increase is 3.12%.

In the case of `Cc1ccc(-c2noc(CN3CCN(Cc4ccccc4)CC3)n2)cc1`, the reporter increase is 0.1%.

Consider `Cc1cc(=O)oc2cc(OCCC[n+]3ccccc3)ccc12`, for which the reporter increase is -1.76%.

As to `COc1ccc(CNC(=O)CCC(=O)Nc2nnc(C(C)C)s2)cc1`, the reporter increase was 0.8%.

As for `CN(C)CCCCCN(C)Cc1cc2ccccc2o1`, the reporter increase is 9.64% (active).

`COc1ccc(Cc2cc(-c3ccc(F)cc3)n[nH]c2=O)cc1`: the reporter increase is -0.9%.

Consider `NC(=O)NC(=O)CSc1nc2cc([N+](=O)[O-])ccc2n1-c1cccc(C(F)(F)F)c1`, for which the reporter increase was 0.4%.

Regarding `[O-][N+]12CCCCC1CCCC2CO` (stereo not given), the reporter increase is -2.55%.

Regarding `CCCC(=O)N(CCc1ccccc1)Cc1nc2ccccc2c(=O)[nH]1`, the reporter increase was -2.77%.

`COc1ccc(CCN2C(=O)C3CC=C(C)CC3C2=O)cc1OC` (stereo not given): the reporter increase is 5.14%.

On to `OCCC1CN(Cc2cccc(O)c2)CCN1CCc1ccccc1` (stereo not given), for which the reporter increase was -3.15%.

Regarding `CC(C)Oc1ccc(C(=O)Nc2cc(=O)n(C)c(=O)n2C)cc1`, the reporter increase is 11% (active).

Take `O=C(CNCCC1=CCCCC1)Nc1ccccc1N1CCCCCC1`: the reporter increase was -2.9%.

As for `C=CCc1ccc(OCCOc2cccc(/C=N/n3cnnc3)c2)c(OC)c1`, the reporter increase was 0.6%.

For `CN1CCN(CC(=O)Nc2sc3c(c2C#N)CCC(C(C)(C)C)C3)CC1` (stereo not given), the reporter increase was 16.5% (active).

For the molecule `CCOc1ccc(NC(=S)NC(=O)/C=C/c2ccc(OC)cc2)c([N+](=O)[O-])c1`, the reporter increase is 9.57% (active).

For the molecule `CC(=O)Nc1nc(C)c(-c2csc(Nc3ccc(S(N)(=O)=O)cc3)n2)s1`, the reporter increase is -1.97%.

Consider `Cc1ccc2c(N)c(C(=O)c3ccccc3)sc2n1`, for which the reporter increase is 3.2%.

Regarding `CC(C)NS(=O)(=O)c1ccc(NC(=O)C2CCCCC2)cc1`, the reporter increase is -3.05%.

Turning to `COc1cccc(-n2c(=S)[nH]c3c(oc4ccccc43)c2=O)c1`, the reporter increase was 5.9%.

Take `CCCCCC(=O)Nc1ccc2oc(-c3ccncc3)nc2c1`: the reporter increase was -0.09%.

Take `O=C1CC2(CC(c3ccc(Cl)cc3)=NO2)C(=O)N1c1ccccc1` (stereo not given): the reporter increase was 0.07%.

Turning to `COc1cc(/C=C2/C(=O)NN(c3ccc(F)cc3)C2=O)cc([N+](=O)[O-])c1O`, the reporter increase was -0.14%.

With `COc1ccc(Cl)cc1CSc1ncn[nH]1`, the reporter increase was -0.89%.

Regarding `COc1ccc(F)cc1S(=O)(=O)N1CCCCC1`, the reporter increase was 2.94%.

`Cc1ccc2c(Cl)c(C(=O)NCCCn3ccnc3)sc2c1`: the reporter increase is 18.1% (active).

Take `COc1ccc(NS(=O)(=O)c2ccc(N3CCOCC3)c(NC(=O)c3ccccc3Br)c2)cc1`: the reporter increase was 0.37%.

As to `CCn1c(-c2ccncc2)n[nH]c1=S`, the reporter increase was 1.46%.

In the case of `Cc1ccccc1NC(=O)Nc1ccccc1N1CCCCC1`, the reporter increase is 2.91%.

With `Cc1nnsc1C(=O)NCc1c(F)cccc1Cl`, the reporter increase is -2.45%.

`Cn1c(=O)c(=O)n(C)c2cc(S(=O)(=O)NCCN3CCN(c4ccccc4F)CC3)ccc21`: the reporter increase was 3.58%.

For the molecule `c1csc(-c2nnc(COc3ncnc4sccc34)o2)c1`, the reporter increase was 1.62%.

For `CCOC(=O)c1c(C)oc2cc(Br)c(OCC(N)=O)cc12`, the reporter increase was 8.52%.

As for `CS(=O)(=O)N1CCC(C(=O)N2CCN(c3ccccc3)CC2)CC1`, the reporter increase is 11.4% (active).

As to `O=C(O)c1cc(Cl)c(Cl)cc1C(=O)Nc1cccc2ncccc12`, the reporter increase is -2.37%.

As to `Cc1ccc(NC(=S)Nc2ncccc2C)c(C)c1`, the reporter increase was 11.8% (active).

On to `NC(=O)Cc1ccc2c(c1)[nH]c1ccccc12`, for which the reporter increase was 0.52%.

Take `CCCC(=O)Nc1nc2ccc(NC(=O)c3c(F)c(F)c(OC)c(F)c3F)cc2s1`: the reporter increase is 10.8% (active).

On to `O=c1c2ccccc2nnn1CSc1nnnn1-c1ccccc1`, for which the reporter increase is 9.56% (active).

`CCOC(=O)C(=O)C1C(=O)Nc2ccccc21` (stereo not given): the reporter increase is -1.16%.

For `Cc1ccsc1/C=N/n1c(=S)[nH]nc(C)c1=O`, the reporter increase was 11.5% (active).

`O=C(N/N=C/c1ccco1)c1ccc(NC(=O)C2CC2)cc1`: the reporter increase is 1.48%.

`Clc1ccc(C[n+]2cc(-c3ccccc3)n3c2CCC3)cc1`: the reporter increase was -0.29%.

As for `CC(=O)OCCOCn1cnn2c(=O)c(Br)c(C)nc12`, the reporter increase is 5.31%.

Regarding `C/C=C/c1ccc(OCC(O)CN2CCCCCCC2)c(OC)c1` (stereo not given), the reporter increase was -0.18%.

`O=S(=O)(Nc1ccc(Cl)cn1)c1cnc(Cl)c(Br)c1`: the reporter increase is -0.3%.

`COCCOC(=O)c1c(C)oc2cc(Br)c(OCC(N)=O)cc12`: the reporter increase was 10.5% (active).

With `N#Cc1ccc(Oc2ccc(C(F)(F)F)cc2NC(=O)c2ccc(F)cc2)cc1`, the reporter increase is 2.35%.

Take `COc1cccc2sc(NNC(=O)c3nc4ccccc4s3)nc12`: the reporter increase was 1.43%.

With `CC(C)c1cc(CN2CCOCC2)cc(C(C)C)c1O`, the reporter increase was 1.64%.

Take `COc1cc(NC(=O)COc2ccccc2Cl)ccc1NC(=O)C(C)C`: the reporter increase was 9.65% (active).
